Entries with a potency or affinity are not part of this list.

The test system of the assay is Staphylococcus aureus. As to conditions: Concentration 20 uM; ASSAY_TEST Inhibition of Bacterial Growth; detection method Absorption (OD600); MEDIA CAMHB; plate type 384well; NBS; CORNING #3640; time 18 hr.
In the case of `C[N+]1(CCC(C(N)=O)(c2ccccc2)c2ccccc2)CCCCC1.[Br-]` [FENPIVERINIUM BROMIDE], the Inhibition stood at 4.81%.
Regarding `CN(C)CCc1c[nH]c2ccc(C[C@H]3COC(=O)N3)cc12` [ZOLMITRIPTAN], the Inhibition is given as 3.79%.
In the case of `C[C@]12CC[C@H](O)CC1=CC[C@@H]1[C@@H]2CC[C@]2(C)C(=O)CC[C@@H]12` [PRASTERONE] it was 13.56%.
`CC(=O)OCC[N+](C)(C)C.[Cl-]` [ACETYLCHOLINE CHLORIDE]: the Inhibition is 11.31%.
The figure for `CCN(C(C)=O)c1cccc(-c2ccnc3c(C#N)cnn23)c1` [ZALEPLON] is 2.73%; for `COC(=O)N1CCN(C(=O)Cc2ccc(Cl)c(Cl)c2)C(CN2CCCC2)C1.O=C(O)/C=C/C(=O)O` (centres undefined) it is 12.27%.
Consider `C[C@]12CC(C=O)=C(O)C[C@@H]1CC[C@@H]1[C@@H]2CC[C@@]2(C)[C@H]1CC[C@]2(C)O`, for which the Inhibition came out at 4.66%.
For `C[C@H](CCC(=O)O)[C@H]1CC[C@H]2[C@@H]3[C@@H](O)C[C@@H]4C[C@H](O)CC[C@]4(C)[C@H]3CC[C@]12C` [URSODIOL], the Inhibition is on record as 5.15%.
On to `Nc1nc(F)nc2c1ncn2[C@@H]1O[C@H](CO)[C@@H](O)[C@@H]1O` [FLUDARABINE], for which the Inhibition is on record as 11.26%.
Regarding `C#C[C@]1(OC(C)=O)CC[C@H]2[C@@H]3CCC4=CC(=O)CC[C@@H]4[C@H]3CC[C@@]21C` [NORETHINDRONE ACETATE], the Inhibition came out at 11.13%.
Take `c1ccc(Cn2ccnc2)cc1`: the Inhibition came to 13.36%.
In the case of `O=C(O)CCCc1ccc(N(CCCl)CCCl)cc1` [CHLORAMBUCIL], the Inhibition was 7.69%.
Consider `COc1ccc2[nH]cc(CCN)c2c1` [5-METHOXYTRYPTAMINE], for which the Inhibition is listed as 3.43%.
`CC[C@@H]1/C=C/C=C/C[C@H](C)[C@@H](O)[C@](C)(O)C(=O)[C@H](C)[C@@H](O)[C@H](C)C(=O)[C@H](C)[C@@H](O)[C@H](C)/C=C/C(=O)O[C@H]2[C@@H](C)[C@@H](CC1)O[C@@]1(CC[C@@H](C)[C@@H](C[C@H](C)O)O1)[C@@H]2C`: the Inhibition amounted to 9.12%.
Turning to `Cl.O.Oc1cc2c(cc1O)[C@H]1c3ccccc3CN[C@@H]1CC2`, the Inhibition was 11.17%.
For the compound `Oc1ncnc2[nH]ncc12` [ALLOPURINOL], the Inhibition is 15.53%.
The figure for `CCOC(=O)c1ncn2c1CN(C)C(=O)c1cc(F)ccc1-2` [FLUMAZENIL] is -0.36%.
Regarding `CC(C)N(CCC(C(N)=O)(c1ccccc1)c1ccccn1)C(C)C.O=P(O)(O)O` (centres undefined) [DISOPYRAMIDE PHOSPHATE], the Inhibition stood at 5.5%.
For the compound `CC[C@@H](C(N)=O)N1CCCC1=O`, the Inhibition turned out to be 18.53%.
The figure for `CN1C(=O)CN=C(c2ccccc2)c2cc([N+](=O)[O-])ccc21` [NIMETAZEPAM] is 10.78%.
In the case of `Cc1ccc(-c2nc3ccc(C)cn3c2CC(=O)N(C)C)cc1.Cc1ccc(-c2nc3ccc(C)cn3c2CC(=O)N(C)C)cc1.O=C(O)C(O)C(O)C(=O)O` [ZOLPIDEM TARTRATE] it was 4.54%.
Take `CC(=O)CC(c1ccccc1)c1c([O-])c2ccccc2oc1=O.[Na+]` (centres undefined) [WARFARIN SODIUM]: the Inhibition was found to be 12.98%.
As to `CC(C)NCC(O)c1ccc(O)c(O)c1.Cl` (centres undefined) [ISOPROTERENOL HYDROCHLORIDE], the Inhibition came out at 7.54%.
Consider `COc1ccc2[nH]cc(C3=CCNCC3)c2c1.COc1ccc2[nH]cc(C3=CCNCC3)c2c1.O=C(O)CCC(=O)O`, for which the Inhibition is 16.86%.
The figure for `Cl.Cl.OCCN1CCN(CCCN2c3ccccc3Sc3ccc(C(F)(F)F)cc32)CC1` [FLUPHENAZINE HYDROCHLORIDE] is 12.42%; for `CN(C)CCc1c[nH]c2ccc(Cn3cncn3)cc12.O=C(O)c1ccccc1` [RIZATRIPTAN BENZOATE] it is 12.43%.
In the case of `CNCCC(Oc1ccc(C(F)(F)F)cc1)c1ccccc1.Cl` (centres undefined) [FLUOXETINE HYDROCHLORIDE] it was 15.46%; in that of `CCC(COC(=O)c1cc(OC)c(OC)c(OC)c1)(c1ccccc1)N(C)C.O=C(O)/C=C\C(=O)O` (centres undefined), 4.02%.
For `CN1CCN2c3ncccc3Cc3ccccc3C2C1` (centres undefined) [MIRTAZAPINE], the Inhibition is reported as -16.68%.
In the case of `COc1cc2c(cc1OC)[C@@]13CCN4CC5=CCO[C@H]6CC(=O)N2[C@H]1[C@H]6[C@H]5C[C@H]43` [BRUCINE] it was 7.1%; in that of `CC[N+](C)(C)c1cccc(O)c1.[Cl-]` [EDROPHONIUM CHLORIDE], 15.74%; in that of `Cl.NCCc1ccc(O)c(O)c1` [DOPAMINE HYDROCHLORIDE], 8.23%.
In the case of `Cc1ccnc2c1NC(=O)c1cccnc1N2C1CC1` [NEVIRAPINE], the Inhibition is given as 12.92%.
The figure for `Cc1nnc2n1-c1ccc(Cl)cc1C(c1ccccc1)=NC2` [ALPRAZOLAM] is 16.72%.

The values are drawn from ChEMBL document CHEMBL4513141, “CO-ADD screening of NIH (USA) - Clinical Collection” (2021).
